Assay [1] concerns Hek293T. The assay can be described thus: Primary qHTS to identify gynecologic anti-cancer compounds using libraries of approved drugs and bioactive compounds (AID 1345084). Also: nearly all actives have a fitted effect of over 55% in size. Also: potency is read from the fitted curve at half-maximal effect. The settings on record: Gynecologic cancer cell panel viability, ATPlite luminescence, 48 h, control line for the selectivity index; series mostly up to 57.5 µM. Put shortly:
(§1)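 Measured: luminescence after ATPlite addition (15 min, RT). Exposure: 48 h, 37 C, 5% CO2.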

In assay [2] the test system is JEG-3. Described as above. The settings on record: Gynecologic cancer cell panel viability, ATPlite luminescence, 48 h; series mostly up to 57.5 µM. Put shortly:
as §1

Assay [3] deals with OV90. The assay is described as above. The settings on record: Gynecologic cancer cell panel viability, ATPlite luminescence, 48 h; series mostly up to 57.5 µM. Put shortly:
as §1

Assay [4] deals with PA-1. The description is as above. The note with it: Gynecologic cancer cell panel viability, ATPlite luminescence, 48 h; series mostly up to 57.5 µM. Summed up: as §1
Assay [5] deals with SKOV3. Described as above. The note with it: Gynecologic cancer cell panel viability, ATPlite luminescence, 48 h; series mostly up to 57.5 µM. Summed up: as §1
Assay [6] deals with Tov-21-G. The assay is described as above. The settings on record: Gynecologic cancer cell panel viability, ATPlite luminescence, 48 h; series mostly up to 57.5 µM. Put shortly:
as §1

Assay [7] relates to Tov112D. The description is as above. The settings on record: Gynecologic cancer cell panel viability, ATPlite luminescence, 48 h; series mostly up to 57.5 µM. Summed up: as §1
Assay [8] is described as follows: qHTS assay to identify inhibitors of the type 1 interferon - major histocompatibility complex class I in skeletal muscle: Counter screen cell viability and HiBit confirmation (AID 1347412). Also: nearly all actives have a fitted effect of over 60% in size. The note with it: iHSKM muscle cells + IFN-b, HiBiT or CellTiter-Glo, 24 h, at 45.9 µM (top of the series). Summed up:
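Myoblasts (C25cl48, HLA-B HiBiT) seeded in medium without dexamethasone, IFN-b 4 ng/ml added except unstimulated columns; 1 hr later compounds pinned (12-pt 1:3, top 46 uM final). Incubated 24 hrs, lysed 10 min, luminescence measured.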

A short description of assay [9]: Drug repurposing screens with cells derived from glioblastoma tumor samples (AID 1345199). Also: nearly all actives have a fitted effect of over 40% in size. The note with it: GBM patient neurospheres viability, ATP luminescence, 48 h. Summed up: (§2)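 Four patient lines of CD133+ GBM neurospheres were screened at several concentrations; hits were retested in those lines plus three slower-growing GBM lines, using 48-hour treatment and ATP-based viability.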

Assay [10] has as its system astro. The assay is described as above. The note with it: viability, ATP luminescence, 48 h; series mostly up to 45.9 µM. Summed up:
as §2

Records with an inconclusive call do not appear. Values without a mark were called inactive. Activity calls are given as the source filed them. Calls follow the shape of the dose curve; as a rule, active = well fitted curve in the direction sought with a large enough effect; inconclusive = small, poorly fitted or top-dose-only effect, or another doubt; inactive = no such curve, though single readings can be large; an effect the other way counts as inactive or inconclusive.
% is scaled to controls: 0 for no effect and ±100 for the full control effect.

Take `CC1CCN(c2cc(N3CCN(C)CC3)ccc2NC(=O)c2cc(C#N)c[nH]2)CC1`: the Potency entry in [1], in assay [2], in assay [3], in [4], in assay [5] and in assay [6] was “inactive” in each case. Besides, the Potency entry in assay [7] is “inactive”.
Take `COc1nccc(-c2c(-c3ccc(F)cc3)ncn2C2CCC(O)CC2)n1` (stereo unspecified): the Potency entry in assay [1], in assay [2], in [4], in assay [5], in assay [6] and in assay [7] was “inactive” throughout.
With `NC(=O)c1noc([C@H](CCCC2CCCCC2)CC(=O)NO)n1`, the Potency entry in [1], in assay [2], in assay [3], in assay [6] and in [7] was “inactive” in each case.
`Cn1c(=O)c(-c2c(Cl)cccc2Cl)cc2cnc(Nc3cccc(C(=O)O)c3)nc21`: the Potency entry in [1], in [2], in assay [3], in assay [4] and in [7] was “inactive” in each case.
On to `Cc1ccc2c(c1)C(=O)[C@]1(O)CCN(c3ccccc3)C1=N2`, for which the Potency entry in [1], in [2], in assay [3], in assay [4], in assay [5] and in [7] was “inactive” in each case.
With `COc1cc2ncnc(Nc3cc(Br)c(O)c(Br)c3)c2cc1OC`, the Potency result in assay [1], in assay [2], in assay [3], in assay [4], in assay [6] and in assay [7] was “inactive” in each case.
Regarding `Cc1cnc(CNC(=O)c2c(=O)c3ccc(N4CCCN(C)CC4)nc3n3c2sc2ccccc23)cn1`, the activity change, negative = cytotoxicity in assay [1] was -21% [at 11.6 µM]; in [2], -3.1% [at 11.6 µM]; in assay [3] it was 10.5% [at 11.6 µM]; in assay [5] it was -5.43% [at 11.6 µM]; in assay [6], -27.4% [at 11.6 µM]; in assay [7], -20.9% [at 11.6 µM].
Consider `COC(=O)N1CCN(Cc2cccc(NC(=O)Nc3ccc(C)nc3)c2F)CC1`, for which the Potency result in [1], in assay [2], in assay [3], in assay [4], in assay [6] and in assay [7] was “inactive” in each case.
Turning to `COc1nc(C)cnc1NS(=O)(=O)c1cccnc1-c1ccc(-c2nnco2)cc1`, the Potency entry in assay [1], in assay [2], in assay [3], in [4], in [6] and in assay [7] was “inactive” throughout.
As for `CC(C)(O)CC(=O)NCCn1ccc2ncnc(Nc3ccc(Oc4cccc(C(F)(F)F)c4)c(Cl)c3)c21`, the Potency entry in assay [1], in assay [2], in assay [3], in [4], in assay [6] and in assay [7] was “inactive” throughout. In assay [5], the Potency was 22.4 µM (active). Besides, the activity change, negative = inhibition in [8] (Viability) is -19.7%.
Take `CC(C)(OCc1nn(Cc2ccccc2)c2ccccc12)C(=O)O`: the Potency result in [1], in assay [2], in assay [3], in assay [4], in [6] and in assay [7] was “inactive” throughout.
As to `CN1CCc2c(n(Cc3ccc(C(=O)NO)cc3)c3ccccc23)C1`, the Potency result in [1], in assay [2], in assay [3] and in assay [7] was “inactive” in each case.
As to `CN1CCN(c2cccc(Nc3nc4c(-c5ccc(S(C)(=O)=O)cc5)cccn4n3)c2)CC1`, the Potency result in assay [1], in assay [2], in [3], in [4] and in [7] was “inactive” in each case. In [5], the Potency was 2.82 µM (active).
For the molecule `CC(C)(C)c1nc(-c2cccc(NS(=O)(=O)c3c(F)cccc3F)c2F)c(-c2ccnc(N)n2)s1`, the Potency result in assay [1], in assay [2], in [3], in assay [4] and in [7] was “inactive” throughout. The activity change, negative = inhibition in assay [8] (Viability) is 12.8%.
For `CCc1cccc(CC)c1NC(=O)N1Cc2[nH]nc(NC(=O)c3ccc(N4CCN(C)CC4)cc3)c2C1`, the Potency result in assay [1], in [2], in [3] and in assay [5] was “inactive” in each case. Besides, the Potency in [6] was 12.6 µM (active).
Take `CNC(=O)c1ccc2c(C(=Nc3cccc(CN(C)C)c3)c3ccccc3)c(O)[nH]c2c1`: the Potency entry in [1], in assay [2], in assay [3], in [4], in assay [5] and in [6] was “inactive” in each case. Also, in [7], the Potency entry was “inactive”. In addition, the activity change, negative = inhibition in assay [8] (HiBiT) is -0.844%; in assay [8] (Viability), -1.9%.
As for `CS(=O)(=O)c1ccc(C2=C(c3ccccc3)C(=O)OC2)cc1`, the Potency result in assay [1], in assay [2], in assay [3], in [4], in assay [6] and in assay [7] was “inactive” throughout. For the same molecule, the Potency entry in assay [10] is “inactive”. In addition, the activity, negative = cell killing in assay [9] (at 45.9 µM (top of the series), tumour line B) is -11.3%; in [9] (at 46.1 µM (top of the series), tumour line C), -14.3%.
For the molecule `CCN1CCN(c2ccc(Nc3cc(N(C)C(=O)Nc4c(Cl)c(OC)cc(OC)c4Cl)ncn3)cc2)CC1`, the Potency result in assay [1], in assay [2], in assay [3], in [4] and in assay [7] was “inactive” throughout.
